The record followed here is PubChem BioAssay.

The subject of test [1] is Plasmodium falciparum Sir2 (PF13_0152, Sir2A). As to the kind of experiment: Plasmodium falciparum Sir2A binding compounds – biochemical, small-molecule microarray, 635 nm fluorescence, primary screen (AID 1098).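 Further: score merges spot fluorescence intensity with its signal-to-noise ratio.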 As to conditions: fluorescence 635 nm, higher = more signal.
The nature of test [2]: probe aDKK1 binding to arrayed compounds – biochemical, biotinylated probe, 635/667 nm fluorescence, primary screen (AID 1099).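 Further: score merges 667nm spot fluorescence with signal to noise across triplicate slides.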 Conditions: small-molecule microarray, higher = more signal.
A short description of test [3]: probe aCHRDL2 binding to arrayed compounds – biochemical, biotinylated probe, 635/667 nm fluorescence, primary screen (AID 1100). Conditions: small-molecule microarray, higher = more signal.
The nature of test [4]: change in splice reporter luminescence, either direction, cell-based, HEK293, spliceosome inhibition project, primary screen (AID 1101).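 Further: HEK293 cells carrying a splicing-competent luciferase reporter gene; test concentration not given here.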 As to conditions: HEK293 splicing luciferase reporter, 24 h, higher = more signal, called active from +8 up or from −8 down. (In a reporter assay the amount or activity of a reporter protein is the signal.)
The target of test [5] is Fibroblast growth factor 10 (Homo sapiens) (UniProt O15520). As to the kind of experiment: compounds binding fibroblast growth factor 10 – biochemical, small-molecule microarray, 635 nm fluorescence, primary screen (AID 1102). As to conditions: FGF10 binding, fluorescence 635 nm, higher = more signal.
Chain of Fibroblast growth factor 10 (Homo sapiens) (O15520 whole entry, looked up): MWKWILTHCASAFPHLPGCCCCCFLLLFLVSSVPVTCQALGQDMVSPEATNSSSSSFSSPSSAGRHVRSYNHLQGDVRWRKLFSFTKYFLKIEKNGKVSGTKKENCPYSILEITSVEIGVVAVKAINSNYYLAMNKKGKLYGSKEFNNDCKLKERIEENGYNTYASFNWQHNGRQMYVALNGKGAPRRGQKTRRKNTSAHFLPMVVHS
In test [6] the test system is glycogen synthase kinase-3 (GSK3A per assay name; protocol says GSK3B). As to the kind of experiment: compounds binding glycogen synthase kinase-3 – biochemical, small-molecule microarray, 635 nm fluorescence, GSK3A, primary screen (AID 1103). Further: the record names both GSK3A and GSK3B. Conditions: fluorescence 635 nm, higher = more signal.
For test [7], the target named is Epidermal growth factor receptor (Homo sapiens) (UniProt P00533). As to the kind of experiment: compounds binding epidermal growth factor receptor – biochemical, small-molecule microarray, 635 nm fluorescence, primary screen (AID 1104).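 Further: score merges 667 nm emission intensity with spot signal to noise over triplicate slides.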 Conditions: EGFR binding, higher = more signal.
Chain of Epidermal growth factor receptor (Homo sapiens) (P00533 whole entry, looked up): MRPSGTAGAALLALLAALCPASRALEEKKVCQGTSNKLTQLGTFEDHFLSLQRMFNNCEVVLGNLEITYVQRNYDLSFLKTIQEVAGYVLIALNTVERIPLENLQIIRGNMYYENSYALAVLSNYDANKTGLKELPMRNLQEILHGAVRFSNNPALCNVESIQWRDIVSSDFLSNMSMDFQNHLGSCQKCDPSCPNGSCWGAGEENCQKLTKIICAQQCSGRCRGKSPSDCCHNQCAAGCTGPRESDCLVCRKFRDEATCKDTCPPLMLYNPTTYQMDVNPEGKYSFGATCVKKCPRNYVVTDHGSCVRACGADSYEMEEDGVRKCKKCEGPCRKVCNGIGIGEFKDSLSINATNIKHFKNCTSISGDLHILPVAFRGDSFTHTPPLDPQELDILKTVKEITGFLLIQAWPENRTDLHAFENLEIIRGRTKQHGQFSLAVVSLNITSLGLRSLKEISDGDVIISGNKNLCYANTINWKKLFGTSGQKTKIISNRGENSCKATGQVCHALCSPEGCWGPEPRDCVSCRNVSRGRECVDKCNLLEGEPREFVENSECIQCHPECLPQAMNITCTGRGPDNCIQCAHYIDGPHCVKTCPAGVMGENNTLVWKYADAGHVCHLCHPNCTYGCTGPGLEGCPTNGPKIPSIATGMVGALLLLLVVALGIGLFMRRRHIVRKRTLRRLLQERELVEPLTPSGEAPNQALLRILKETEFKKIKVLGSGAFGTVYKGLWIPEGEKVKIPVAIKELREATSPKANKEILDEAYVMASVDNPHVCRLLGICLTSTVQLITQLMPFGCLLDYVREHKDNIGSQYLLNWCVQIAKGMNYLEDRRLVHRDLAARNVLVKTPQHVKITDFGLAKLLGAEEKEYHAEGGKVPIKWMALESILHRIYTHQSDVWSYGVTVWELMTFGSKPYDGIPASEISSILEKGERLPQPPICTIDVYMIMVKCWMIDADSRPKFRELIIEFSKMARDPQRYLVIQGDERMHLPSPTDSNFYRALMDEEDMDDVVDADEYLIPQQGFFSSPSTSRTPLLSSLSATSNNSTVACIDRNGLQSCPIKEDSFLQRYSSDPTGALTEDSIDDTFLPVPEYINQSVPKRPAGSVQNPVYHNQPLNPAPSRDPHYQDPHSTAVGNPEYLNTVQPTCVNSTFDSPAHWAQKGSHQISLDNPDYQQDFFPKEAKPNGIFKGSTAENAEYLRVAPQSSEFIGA
The target of test [8] is Follistatin-related protein 3 (Homo sapiens) (UniProt O95633). As to the kind of experiment: compounds binding follistatin-related protein 3 – biochemical, small-molecule microarray, 635 nm fluorescence, primary screen (AID 1105).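 Further: score merges emission near 667 nm and signal to noise per printed spot across three slides.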 Conditions: FSTL3 binding, higher = more signal.
Chain of Follistatin-related protein 3 (Homo sapiens) (O95633 whole entry, looked up): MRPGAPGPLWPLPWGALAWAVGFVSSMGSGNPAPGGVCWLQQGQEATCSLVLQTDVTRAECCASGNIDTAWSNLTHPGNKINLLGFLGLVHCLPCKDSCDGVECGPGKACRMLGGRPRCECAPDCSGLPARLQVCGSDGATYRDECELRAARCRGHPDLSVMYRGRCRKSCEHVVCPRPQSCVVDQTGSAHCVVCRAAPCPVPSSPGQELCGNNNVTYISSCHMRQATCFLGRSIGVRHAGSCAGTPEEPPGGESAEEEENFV
For test [9], the target named is Dickkopf-related protein 1 (Homo sapiens) (UniProt O94907). As to the kind of experiment: small molecules binding DKK1 protein – biochemical, small-molecule microarray, 635 nm fluorescence scan, primary screen (AID 1106).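 Further: score merges emission near 667 nm with signal to noise over three replicate slides.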 Conditions: higher = more signal.
Chain of Dickkopf-related protein 1 (Homo sapiens) (O94907 whole entry, looked up): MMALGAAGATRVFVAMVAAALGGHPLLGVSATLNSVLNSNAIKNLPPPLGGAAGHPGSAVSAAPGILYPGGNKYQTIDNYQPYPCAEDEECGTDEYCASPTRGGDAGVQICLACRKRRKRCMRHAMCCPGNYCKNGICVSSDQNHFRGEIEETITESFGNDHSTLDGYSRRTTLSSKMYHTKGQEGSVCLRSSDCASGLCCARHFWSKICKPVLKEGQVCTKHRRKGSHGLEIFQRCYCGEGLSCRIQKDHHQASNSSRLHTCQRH
Test [10] deals with Inhibin beta A chain (activin A). As to the kind of experiment: small molecules binding activin A – biochemical, small-molecule microarray, 635 nm fluorescence scan, primary screen (AID 1107).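 Further: mouse activin A protein probed at 4.33 µg/mL on printed slides; score merges bound-protein fluorescence near 667 nm with spot signal-to-noise.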 Conditions: INHBA, higher = more signal.
In test [11] the test system is Human papillomavirus type 1a protein E7 (residues 44-93). As to the kind of experiment: small molecules binding HPV E7 44-93 – biochemical, small-molecule microarray, residues 44-93, 635 nm fluorescence, primary screen (AID 1108).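 Further: E7 fragment applied at 1 µg/mL in TBST for 1 h at 4 C; score combines spot fluorescence with its signal to noise ratio.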 As to conditions: fluorescence 635 nm, higher = more signal.
The nature of test [12]: hepatitis C replication reporter changes, two-sided – Huh7 cells, luciferase reporter, HCV replication inhibitor project, primary screen (AID 1109).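 Further: huh7 hepatoma cells harbouring a luciferase neomycin HCV replicon reporter; luciferase luminescence as measure of HCV replicon replication; test concentration not given here.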 Conditions: Huh7 HCV replicon luciferase reporter, 48 h; higher = more signal.
The target of test [13] is Left-right determination factor 2 (Homo sapiens) (UniProt O00292). As to the kind of experiment: small molecules binding LEFTY2 protein – biochemical, small-molecule microarray, 635 nm fluorescence scan, primary screen (AID 1110). As to conditions: higher = more signal.
Chain of Left-right determination factor 2 (Homo sapiens) (O00292 whole entry, looked up): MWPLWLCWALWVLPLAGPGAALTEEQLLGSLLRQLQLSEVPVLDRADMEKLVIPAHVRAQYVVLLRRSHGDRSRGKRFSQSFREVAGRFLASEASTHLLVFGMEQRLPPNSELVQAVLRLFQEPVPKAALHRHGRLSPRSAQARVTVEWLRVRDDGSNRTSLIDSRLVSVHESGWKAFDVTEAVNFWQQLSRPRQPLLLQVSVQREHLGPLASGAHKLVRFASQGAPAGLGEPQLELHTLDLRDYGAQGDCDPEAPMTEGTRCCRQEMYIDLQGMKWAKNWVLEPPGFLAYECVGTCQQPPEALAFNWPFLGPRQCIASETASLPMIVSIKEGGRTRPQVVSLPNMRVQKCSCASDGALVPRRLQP
For test [14], the target named is Calmodulin-1 (Homo sapiens) (UniProt P0DP23). As to the kind of experiment: small molecules binding calmodulin-1 with EGTA – biochemical, small-molecule microarray, Cy5-labelled CALM1, profiling panel (AID 1111).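 Further: labelled calmodulin applied in Tris saline Tween buffer holding calcium plus EGTA and DTT.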 Conditions: Cy5-CALM1 binding fluorescence, higher = more signal.
The target is the same in test [15]. As to the kind of experiment: small molecules binding Ca-loaded calmodulin-1 – biochemical, small-molecule microarray, Cy5-labelled CALM1, plus calcium, artefact control for SMM control-protein annotation, profiling panel (AID 1112).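 Further: score merges spot fluorescence with signal to noise from triplicate slides.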 Conditions: Cy5-CALM1 binding fluorescence, higher = more signal.
Test [16] is described as follows: probe aWnt5a binding to arrayed compounds – biochemical, biotinylated probe, 635/667 nm fluorescence, primary screen (AID 1113).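 Further: score merges 667 nm fluorescence intensity with signal-to-noise per printed feature.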 Conditions: small-molecule microarray, higher = more signal.
Test [17] is described as follows: probe aShh binding to arrayed compounds – biochemical, biotinylated probe, 635/667 nm fluorescence, primary screen (AID 1114).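 Further: probe is biotin-labelled aShh protein from a stem cell growth factor screen; measures binding of labelled protein to compounds printed on the slide; score merges feature fluorescence at 667 nm with signal-to-noise.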 Conditions: small-molecule microarray, higher = more signal.
A short description of test [18]: probe aNog binding to arrayed compounds – biochemical, biotinylated probe, 635/667 nm fluorescence, primary screen (AID 1115).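 Further: probe is biotinylated aNog protein used at 0.15 µg/mL for 1 h at 4 C; z-score combines 667 nm fluorescence of each spot with its signal to noise.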 As to conditions: small-molecule microarray, higher = more signal.
Test [19] has as its target Torsin-1A-interacting protein 1 (Homo sapiens) (UniProt Q5JTV8). As to the kind of experiment: compound microarray binding of lysate hLAP1 – cell lysate, small-molecule microarray, COS7 lysate, 635/667 nm fluorescence, primary screen (AID 1116). Conditions: 635 nm fluorescence, higher = more signal.
In test [20] the target is Alpha-bungarotoxin (Bungarus multicinctus) (UniProt P60615). As to the kind of experiment: compounds binding labelled alpha-BTX control protein – biochemical, small-molecule microarray, Alexa647 label, 635/667 nm fluorescence, artefact control for SMM control protein annotation, profiling panel (AID 1117). As to conditions: alpha-BTX-A647 binding fluorescence, higher = more signal.
Chain of Alpha-bungarotoxin (Bungarus multicinctus) (P60615 whole entry, looked up): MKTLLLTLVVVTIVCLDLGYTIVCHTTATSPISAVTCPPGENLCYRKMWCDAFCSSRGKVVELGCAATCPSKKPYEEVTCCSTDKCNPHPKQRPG

Each structure is given as a SMILES string. The source made the active and inactive calls.

Chain of Torsin-1A-interacting protein 1 (Homo sapiens) (Q5JTV8 whole entry, looked up): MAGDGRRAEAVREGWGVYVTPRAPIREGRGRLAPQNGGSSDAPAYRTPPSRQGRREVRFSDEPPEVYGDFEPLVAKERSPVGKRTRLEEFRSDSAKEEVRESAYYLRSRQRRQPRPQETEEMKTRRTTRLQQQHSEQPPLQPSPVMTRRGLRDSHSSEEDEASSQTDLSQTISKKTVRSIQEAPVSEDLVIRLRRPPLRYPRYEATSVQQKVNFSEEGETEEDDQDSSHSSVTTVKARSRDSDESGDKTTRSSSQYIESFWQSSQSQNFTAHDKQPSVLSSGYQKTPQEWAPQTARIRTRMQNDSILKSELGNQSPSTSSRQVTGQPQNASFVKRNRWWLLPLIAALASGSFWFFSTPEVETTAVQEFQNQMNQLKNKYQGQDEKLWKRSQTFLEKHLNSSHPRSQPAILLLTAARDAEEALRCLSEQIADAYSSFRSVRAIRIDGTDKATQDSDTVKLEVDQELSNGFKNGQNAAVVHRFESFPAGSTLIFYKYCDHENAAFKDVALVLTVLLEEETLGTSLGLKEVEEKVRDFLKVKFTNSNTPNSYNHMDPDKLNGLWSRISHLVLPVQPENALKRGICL

For the molecule `O=C(CCN1CCOCC1)c1cccc(O)c1`, the composite z-score in test [1] is 1.63; in [2] it was 0.191; in [3], -0.399; in test [5], 1.37; in test [6], 1.22; in [7] it was 1.74. The composite z-score is 1.49 in test [8]; 1.8 in test [9]; 1.53 in [10]; 0.591 in test [11]; 1.47 in test [13]; -0.396 in test [14]. For the same molecule, the composite z-score was -1.21 in [15]; -0.0372 in test [16]; -0.123 in [17]; -0.158 in test [18]; 0.0422 in test [19]; 1.4 in [20]. Besides, the z-score in test [4] is 0.964 (inactive); in test [12], -3.35.
As for `C=CCOC(=O)[C@@H]1[C@H]2C(=O)O[C@H](c3ccccc3)[C@H](c3ccccc3)N2[C@H](c2ccc(OCCOC(=O)[C@@H]3C[C@@H]4C(=O)N[C@@H](Cc5ccccc5)C(=O)N4[C@@H]3c3cccc(OCCO)c3)cc2)[C@@]12C(=O)Nc1ccc(I)cc12`, the composite z-score in [1] was 1.12; in test [2], -0.0053; in [3], -0.0587; in [5] it was 1.21; in [6], 0.954; in test [7], 0.934. Besides, the composite z-score in test [8] was 1.1; in test [9], 0.991; in [10], 1.06; in test [11], 1.36; in [13] it was 0.692; in [14] it was -0.0116. For the same molecule, the composite z-score in test [15] was -0.137; in test [16] it was -0.0516; in [17] it was -0.0211; in test [18], 1.07; in test [19], 1.31; in test [20] it was 1.25. The z-score is -0.76 (inactive) in test [4] and -1.34 in test [12].
Regarding `O=c1oc(-c2ccccc2)nc2cc(Br)ccc12`, the composite z-score in test [1] is 0.486; in test [2] it was -0.184; in [3] it was -0.493; in [5] it was 0.312; in test [6], 0.838; in test [7] it was 0.448. The composite z-score in test [8] is 0.582; in [9] it was 0.508; in test [10], -0.0295; in test [11], 0.55; in [13], 0.69; in [14] it was -0.0114. In addition, the composite z-score in [15] was -0.427; in test [16] it was -0.117; in [17], -0.221; in test [18] it was -0.221; in test [19], 0.503; in test [20] it was 0.318. Besides, the z-score in test [4] is -0.288 (inactive); in test [12], -1.04.
Turning to `O=C1C2C=CC(C(O)c3ccc(B(O)O)cc3)N(Nc3ccccc3)C2C(=O)N1c1ccccc1` (stereo not given), the composite z-score in [1] is -0.0545; in test [2], 0.82; in test [3], 0.634; in [5], -0.322; in [6], -1.15; in test [7], -0.134. Further, the composite z-score is -0.593 in test [8]; -0.502 in [9]; 1.16 in test [10]; 0.0036 in [11]; -0.158 in test [13]; 0.883 in test [14]. Besides, the composite z-score in test [15] was 0.665; in test [16] it was -0.0944; in test [17], 0.151; in test [18], 0.162; in test [19], 0.949; in test [20] it was 0.402. Also, the results for the z-score in test [4] and in test [12] were -0.451 (inactive) and -1.49, respectively.
In the case of `COC(=O)[C@@]1(Cc2ccccc2)[C@H]2c3cc(C(=O)N(C)C)n(Cc4c(-c5ccccc5)noc4C)c3C[C@H]2CN1C(=O)c1ccccc1`, the composite z-score in [1] came out at 0.609; in [2], 0.898; in test [3] it was 1.18; in test [5], 0.377; in [6] it was 0.638; in test [7] it was 0.144. The composite z-score in [8] is 0.0261; in test [9] it was -0.0672; in test [10], 1.22; in test [11] it was 1.15; in test [13], -0.51; in test [14], 1.16. Further, the composite z-score in test [15] was 0.954; in test [16] it was 0.204; in test [17] it was 0.545; in test [18], 1.85; in test [19], 1.68; in [20] it was 1.56. In addition, the z-score in test [4] was 0.762 (inactive); in test [12], -0.535.
